# CYP2C19 inh: inhibitors of human CYP2C19 | hit rate 21% among 96,000 | CYP2C19 Supersomes, luciferin-H EGE luminescence, 30 min | P33261 | inhibition, % at 5 µM | AID 778;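 active means CYP2C19 inhibition above a set limit at 5 µM in the primary screen, cut at about 50% in these data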;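 further: plate controls were negative control wells for no effect and 2.5 mM tranylcypromine positive control for full effect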
# CYP2C9 act: increases human cytochrome P450 2C9 activity | recombinant CYP2C9, luciferin-H conversion, luminescence; active compounds read high; factor 1 = untreated enzyme, 0 = blocked | activation factor at 5 µM | hit rate 1.4% among 96,000;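 active means activation factor of 2 or more for CYP2C9 at a 5 µM dose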;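 further: 0 = sulfaphenazole-blocked wells and 1 = vehicle-only wells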
# D1 allo mod: allosteric modulators of human D1 dopamine receptor; P21728; HEK293 D1, CRE-luciferase, dopamine EC30 potentiation; actives deviate in either direction; B-score at 10 µM; hit rate 5.9% among 58,000; AID 641;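 active means luminescence count or its row- and column-corrected plate score outside the 99.7% band of the plate's sample wells, on either side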
# CYP2C9 inh: inhibitors of human CYP2C9; P11712; CYP2C9 Supersomes, luciferin-H conversion, luminescence; inhibition, % at 5 µM; hit rate 20% among 96,000; AID 777;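 active means blocking of liver enzyme CYP2C9 beyond about 50% at 5 µM, limit read from the data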
# DAT uptake mod: human DAT dopamine uptake with cocaine, either direction. Q01959. LLC-PK1 hDAT cells, [14C]-dopamine uptake with cocaine IC80; actives deviate in either direction. B-score at 10 µM. hit rate 1.3% among 110,000;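 active means Z score or B-score, a plate-position-corrected score, falls beyond the plate's 99.7% confidence bounds, in either direction; inactive means both scores lie inside the 99.7% bounds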;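 further: scored against the spread of the other compound wells on the same plate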
# Target sequence (Q01959 whole entry, looked up): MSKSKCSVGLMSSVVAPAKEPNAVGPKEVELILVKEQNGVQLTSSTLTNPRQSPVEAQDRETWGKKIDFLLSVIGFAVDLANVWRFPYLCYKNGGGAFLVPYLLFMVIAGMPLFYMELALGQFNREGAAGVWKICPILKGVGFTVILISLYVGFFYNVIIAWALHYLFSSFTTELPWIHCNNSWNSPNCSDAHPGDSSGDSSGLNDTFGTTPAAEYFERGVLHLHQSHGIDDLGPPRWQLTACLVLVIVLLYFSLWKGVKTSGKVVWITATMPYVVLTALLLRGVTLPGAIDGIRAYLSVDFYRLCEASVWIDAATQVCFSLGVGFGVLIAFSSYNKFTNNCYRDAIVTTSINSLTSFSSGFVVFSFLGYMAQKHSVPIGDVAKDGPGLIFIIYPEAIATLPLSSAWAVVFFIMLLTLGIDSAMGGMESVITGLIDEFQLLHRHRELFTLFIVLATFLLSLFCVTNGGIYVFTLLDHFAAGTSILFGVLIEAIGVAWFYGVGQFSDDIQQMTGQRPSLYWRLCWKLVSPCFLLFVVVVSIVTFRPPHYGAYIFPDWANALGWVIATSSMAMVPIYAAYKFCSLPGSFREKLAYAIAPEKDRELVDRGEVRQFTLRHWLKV
# CYP2C19 act: increases human CYP2C19 enzyme activity | P33261 | activation factor at 5 µM | recombinant CYP2C19, luciferin-H EGE luminescence; active compounds read high; 0 = fully inhibited enzyme, 1 = untreated enzyme | 96,000 tested, under 10 active;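 active means activation factor of at least 2 at 5 µM in the primary screen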;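 further: 0 = wells with 2.5 mM tranylcypromine and 1 = vehicle-only wells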
# * marks the source's active call; other numbers are inactive results; x = not tested or not shown. Only some compounds are listed: those with a hit (about 28% of all), similar ones and a draw of the others.
SMILES,CYP2C19 inh,CYP2C9 act,D1 allo mod,CYP2C9 inh,DAT uptake mod,CYP2C19 act
O=C(Nc1ccc(O)c(-c2nc3ccccc3o2)c1)C1(c2ccccc2)CCCC1,24.3,0.1,x,87.4*,0.195,0.8
O=C(Oc1ccccc1N1C(=O)C2CCCCC2C1=O)c1ccc(Cl)cc1 (stereo not given),15.1,1.3,x,-33.0,-0.45,0.8
O=S(=O)(Cc1ccccc1)N1CCN(Cc2ccccc2)CC1,52.6*,1.7,-0.125,-69.8,-0.0997,0.5
O=C1CC(c2cccc(Cl)c2)C(n2cncn2)C(=O)C1C1NCCc2ccccc21 (stereo not given),-0.7,0.9,x,5.2,1.09,1
CCc1ccccc1NC(=O)CN(C)Cc1nc(N)nc(Nc2ccccc2C)n1,68.1*,0.7,-0.589,29.5,x,0.3
COc1cc2c(C(=O)N3CCN(c4ccccc4)CC3)c(C)oc2cc1Br,58.7*,0.2,1.85,78.8*,0.851,0.4
COC(=O)c1ccccc1NC(=O)c1ccc2c(c1)C(=O)N(Cc1ccco1)C2=O,x,x,0.369,x,0.237,x
CCCc1cc(=O)[nH]c(SCC(=O)N(CC(C)C)C2CCS(=O)(=O)C2)n1 (stereo not given),-6.3,1,-0.204,-3.9,3.07*,1.1
Brc1ccccc1-c1nnc(CSc2nnnn2-c2ccccc2)o1,92.1*,0.6,0.936,41.5,0.00356,0.1
COc1ccc(C(CNC(=O)C2CC(=O)N(Cc3ccc(C)cc3)C2)N(C)C)cc1 (stereo not given),29.3,0.8,-0.0271,21.2,-0.529,0.7
O=C(CN1C(=O)c2ccccc2S1(=O)=O)NCCSc1ccccc1,79.3*,0.4,-0.272,63.5*,-1.36,0.2
CC1(C)C(=O)OC(c2cccs2)C(C)(C)C1=O (stereo not given),70.8*,1,0.00086,4.8,-0.468,0.3
CC(=O)Nc1ccc(OCC(O)Cn2nc(C)nc2C)cc1 (stereo not given),2.9,1.1,0.73,-7.2,-0.0489,1
Cc1cc(=O)[nH]c2ccccc12,-8.0,1.1,-0.0337,-11.6,0.129,1.1
Cn1c(=O)cc(OCC(=O)N2CCC(N3CCCCC3)CC2)c2ccccc21,-22.3,1.2,-0.246,-16.9,-0.0601,1.2
Cc1ccccc1Cn1ccc(NC(=O)c2cnn3c2NC(c2ccccc2)CC3C(F)(F)F)n1 (stereo not given),67.3*,0,x,96.0*,0.45,0.3
CC(C)[C@H](NC(=O)NCCc1ccc(F)cc1)C(=O)O,9.7,0.9,-0.361,11.0,-0.882,0.9
C=CCSc1nnc(C)n1-c1ccc(Cl)cc1,51.7*,0.7,-0.228,29.7,-0.00725,0.5
COc1ccc(-n2nnc3c(SCC(=O)NCC4CCCO4)ncnc32)cc1 (stereo not given),-3.0,0.7,-0.362,27.2,x,1
O=C(Nc1ccn(C2CC(OC(=O)c3ccccc3)C(CO)O2)c(=O)n1)c1ccccc1 (stereo not given),-8.4,1,0.147,1.8,0.289,1.1
COc1ccccc1N1CCN(S(=O)(=O)c2ccc(F)cc2)CC1,91.4*,0.2,0.581,82.2*,-0.2,0.1
Cc1cccc(N(CC(=O)NCCC2=CCCCC2)S(C)(=O)=O)c1C,55.6*,0,x,95.1*,0.226,0.4
COc1cccc(CNCCSc2nnnn2C)c1OC,77.2*,1,x,-3.2,-0.64,0.2
Cc1ccc(OCCSc2nnc(-c3ccncc3)n2C)cc1,92.7*,0.6,-0.887,42.9,-0.0362,0.1
CCOC(=O)c1ccc(NC(=O)CC2SC(=NC)N(C)C2=O)cc1 (stereo not given),26.9,0.9,-0.185,14.7,0.856,0.7
CCn1c(NCc2ccccn2)nc2c1c(=O)n(C)c(=O)n2C,x,x,0.275,x,4.01*,x
CNC(=O)Nc1ccc(Cl)cc1,12.9,1,x,-2.1,x,0.9
O=c1oc2ccccc2n1CSc1nc2ccccc2s1,99.8*,0.2,2.06,83.9*,-0.594,0
Nc1cc(Cl)nc(N/N=C/c2ccccc2[N+](=O)[O-])n1,9.7,1.1,x,-5.6,0.383,0.9
O=C(CSc1cccc2cccc(Cl)c12)OCC(=O)N1CCN(C(=O)c2ccco2)CC1,9.0,1.4,x,-43.6,x,0.9
